Bioassay records: PubChem, several laboratories
TROY signal inh – inhibitors of TROY-driven NF-kB signaling, primary screen, Q293 LMP1-TROYcd cells, NF-kB luciferase, uHTS | Q293 LMP1-TROYcd NF-kB luciferase reporter, 4 h | inhibition, % at 10 µM | 360,000 compounds, 0.98% hits | AID 1347056, 2019;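 active = compounds whose plate-normalised and pattern-corrected inhibition of the luciferase reporter signal at the single screening dose is 50% or more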
EWS-Fli inh – EWS/Fli-driven NR0B1 reporter inhibitors, primary screen, A673 cells, NR0B1 luciferase, luminescence, MLPCN library; viability-normalised; inhibition, % at 12.6 µM; 350,000 compounds, 0.67% hits;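 active = mean inhibition of at least 50% after viability correction, with every replicate also passing that limit; inconclusive = mean reaches 50% but only one of two replicates passes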;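 also: firefly luciferase signal divided by Alamar Blue viability fluorescence both relative to DMSO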
LGR2 inh – inhibitors of bursicon-induced LGR2 CRE-luciferase signal, primary screen, cell-based, HEK293, CRE-luciferase reporter, bursicon stimulation. AID 720647, 2013. inhibition, % at 9.99 µM. 380,000 compounds, 0.35% hits. bursicon-stimulated, 4 h. Drosophila bursicon receptor LGR2 (rickets);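 active = drop in luminescence signal, shown as inhibition above about 50% in the replicate tests, limit read from the data, passing the limit was not always enough; inconclusive = probably only some replicates passing the limit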;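 also: agonist challenge used bursicon conditioned medium at about half maximal strength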
PAX8 inh HTS – inhibitors of PAX8-driven TPO luciferase reporter, primary screen, RMG-I cells, single concentration | AID 652154, 2013 | 360,000 compounds, 1.2% hits | inhibition, % at 12.6 µM | SteadyGlo, 24 h;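 active = mean replicate inhibition at least 60% with every replicate also reaching 60%; inconclusive = only one of the two criteria is met; inactive = mean below 60% and not all replicates reaching 60%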;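 also: luciferase light reporting Pax8 driven TPO promoter activity; plate controls were median of neutral control wells for no effect and mitoxantrone controls for full effect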
LMP1 NFkB inh – EBV LMP1-driven NF-kappaB luciferase reporter inhibitors, primary screen, cell-based, luminescence, single point; 350,000 compounds, 0.69% hits; inhibition, % at 12.5 µM; LMP1-induced NF-kappaB luciferase reporter cells; in the data active = inhibition above about 41%; inconclusive = no clear call, values can overlap the other calls;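 also: 0% = neutral control wells and 100% = reference inhibitor control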
TWEAK-Fn14 inh – inhibitors of TWEAK-Fn14 signaling, primary screen, luciferase reporter cells, uHTS; TWEAK-stimulated Fn14 reporter cells, luciferase luminescence, 8 h; 360,000 compounds, 2% hits; AID 1159606, 2016; inhibition, % at 10 µM; in the data active = inhibition above about 50%
Numbers without * were called inactive; ? = inconclusive; nt = not tested or not shown. In the library only some 3.1% were active in any assay of this set; here they are far more common.

SMILES	TROY signal inh	EWS-Fli inh	LGR2 inh	PAX8 inh HTS	LMP1 NFkB inh	TWEAK-Fn14 inh
Cc1cccc(C)c1-c1ccc(CN2C(CC(C)C)C(=O)N(Cc3cn(CC4CCCCC4)nn3)CCS2(=O)=O)cc1 (stereo unspecified)	8	0	0	70*	1	9
C[C@@H]1CN([C@H](C)CO)C(=O)c2cc(NC(=O)Nc3cccc4ccccc34)ccc2O[C@H]1CN(C)S(=O)(=O)c1cn(C)cn1	nt	-1	10	nt	nt	nt
O=C(C[C@@H]1CC[C@@H]2[C@H](COC[C@H](O)CN2Cc2cc(F)cc(F)c2)O1)NCc1cccc(F)c1	nt	-1	-9	13	nt	nt
Cn1c(C(=O)O)c(CC(=O)Nc2ccc3c(c2)OCCO3)c2ccccc21	77*	nt	nt	-33	36	92*
COc1cccc(C#Cc2cnc3c(c2)C(=O)N([C@@H](C)CO)C[C@H](C)[C@@H](CN(C)C)O3)c1	nt	3	10	-29	nt	nt
COc1ccc2c3c([nH]c2c1)[C@@H](CO)N(C(=O)Cc1ccccc1)CC31CN(C)C1	nt	-7	10	-11	nt	nt
Cc1nc2ccccn2c1C(=O)/C=C/c1cccc([N+](=O)[O-])c1	36	13	24	8	32	94*
Cc1cc(-n2c(SCC(=O)NCCC3=CCCCC3)nc3n[nH]c(C)c3c2=N)ccc1Cl	2	nt	11	88*	7	-28
CN(CC(O)COCc1ccccc1F)C1CCCCC1 (stereo unspecified)	5	-3	-4	-7	6	64*
CCN1CCN(c2cc(C)c3cc(NC(=S)N4CCCC(C)C4)ccc3n2)CC1 (stereo unspecified)	83*	7	23	-15	13	86*
O=C(NC1CCCCC1)c1ccc2c(c1)OCO2	-28	-98	-26	-160	-20	-19
CCOc1cc(C=C(C(=O)OC)C(=O)OC)ccc1OCc1ccc([N+](=O)[O-])cc1	52*	nt	nt	nt	10	83*
O=[N+]([O-])c1cccnc1N1CCN(Cc2ccc3c(c2)OCO3)CC1	5	-2	6	-12	-8	-5
O=C(NC1CCCCC1)C(c1cccs1)N(C(=O)Cc1c[nH]c2ccccc12)c1ccc(F)cc1 (stereo unspecified)	24	nt	nt	97*	-12	34
O=C(Nc1ccc(Cl)cc1)N[C@@H]1CC[C@@H](CCn2cc(C3(O)CCCC3)nn2)O[C@H]1CO	nt	-4	7	5	nt	nt
O=C(c1cc(-c2ccc(Cl)cc2Cl)on1)N1CCCC1	48	55*	75*	-48	5	70*
CCC(=O)N1CCN(c2ccc(NC(=S)NC(=O)c3cc4ccccc4o3)cc2)CC1	61*	nt	10	-21	5	18
O=C(Nc1ccc2c(c1)OCCO2)c1cc2sccc2n1Cc1ccccc1	24	nt	nt	nt	-5	53*
CCOC(=O)N1CCN(c2cccc(C)c2C)CC1	1	4	2	70*	-6	-16
COCCNC(=O)[C@H]1[C@H](CO)[C@H]2Cn3c(ccc(C4=CCCCC4)c3=O)[C@@H]1N2C(=O)C1CC1	nt	0	-1	nt	nt	nt
Cc1nc2ccc(NC(=O)N3CCCCC3)cc2nc1C	50*	nt	nt	nt	12	21
O=C1CC(c2ccccc2)=NN1c1nc(-c2ccccc2)cs1	35	-4	-37	-12	-3	-9
Cc1ccc(S(=O)(=O)N(C)C[C@@H]2Oc3cc(C#Cc4ccncc4)ccc3S(=O)(=O)N([C@H](C)CO)C[C@H]2C)cc1	nt	46	14	106*	nt	nt
COC(=O)[C@H]1[C@H](CO)[C@H]2Cn3c(ccc(C4=CCCC4)c3=O)[C@H]2N1C(=O)C1CCC1	nt	5	8	nt	nt	nt
Cc1noc(C)c1S(=O)(=O)N(C)C[C@H]1OCCCC[C@@H](C)Oc2ccc(NS(=O)(=O)c3ccc(Cl)cc3)cc2C(=O)N([C@@H](C)CO)C[C@@H]1C	nt	13	-6	88*	nt	nt
SMILES	TROY signal inh	EWS-Fli inh	LGR2 inh	PAX8 inh HTS	LMP1 NFkB inh	TWEAK-Fn14 inh
CCCNC(=O)Nc1ccc2c(c1)OC[C@H](C)N(Cc1ccncc1)C[C@H](C)[C@H](OC)CN(C)C2=O	nt	1	-1	nt	nt	nt
NC(=S)n1[nH]c(-c2ccc([N+](=O)[O-])cc2)c(N=Nc2cccc([N+](=O)[O-])c2)c1=O	64*	25	-1	-1	-4	71*
COc1ccc(C2NC(=S)NC3=C2CCCC3=C2SCCS2)cc1 (stereo unspecified)	4	63*	-5	102*	-23	-115
Cc1ccc(S(=O)(=O)N2CCC(C(=O)N3Cc4ccccc4C3)CC2)cc1	15	nt	nt	nt	4	5
C[C@@H]1CN([C@@H](C)CO)S(=O)(=O)c2ccc(-c3cncnc3)cc2O[C@@H]1CN(C)Cc1cccnc1	nt	-18	0	nt	nt	nt
CC(/C=N/NC(=O)c1ccccn1)=C\c1ccco1	-34	-49	nt	-35	nt	9
O=C(NC1CC1)c1ccc2c(c1)C1C3CCC(C3)C1C(c1ccccc1)N2 (stereo unspecified)	2	-3	36	115*	10	8
COC(=O)c1ccccc1OCCOCCOc1cccc2cccnc12	3	8	0	8	3	-4
COc1ccc2nc(NC(=O)CCNC(=O)c3ccco3)sc2c1	-71	-75	-27	-157	-35	-16
COc1cccc(-c2cc(C(=O)Nc3cccc(O)c3)no2)c1	44	nt	79*	nt	-7	66*
C[C@@H]1CN([C@H](C)CO)C(=O)c2cc(NC(=O)Nc3ccccc3)ccc2O[C@@H](C)CCCCO[C@@H]1CN(C)CC1CCCCC1	nt	-4	10	97*	nt	nt
COc1ccc(Cl)cc1NC(=O)CN(C)CC(=O)Nc1ccc(Br)cc1	0	-1	3	4	-6	-26
CCOc1ccc(CN(C)CC(=O)Nc2cc(OC)c([N+](=O)[O-])cc2C)cc1	26	10	7	5	3	39
S=c1[nH]nc(-c2ccncc2)n1/N=C/C=C/c1ccccc1	18	2	-4	-51	-6	41
CC(C)c1ccc2c(c1)C(N1CCNCC1)Cc1ccc(F)cc1S2 (stereo unspecified)	nt	22	104*	31	nt	nt
COC/C=C/C1=CC2=CC(=O)C(C)(OC(=O)c3cnc4ccccc4n3)C(=O)C2=CN1Cc1ccccc1 (stereo unspecified)	11	-2	nt	80*	-7	-6
Cc1ccc(/C=C2\S/C(=N/S(=O)(=O)c3cccs3)NC2=O)cc1	-10	8	-6	5	-6	20
O=C(c1ccco1)N1CCN(c2ncnc3c2nnn3Cc2ccccc2Cl)CC1	11	nt	-10	nt	10	-24
CC1CCCN(C(=O)Cc2cn(Cc3cccc(Cl)c3)c3ccccc23)C1 (stereo unspecified)	37	21	19	64*	-6	35
